Measurements: publication PMC4336329 (PLoS ONE, 2015)
Among all 310,000 compounds or so, about 14,000 (4.5%) showed an effect of 50% or more. Effects have a minus sign here. Only a selection was taken, and strong results are over-represented in it overall.

What follows are molecules tested against human ether-à-go-go-related gene (hERG) potassium channel (human, UniProt Q12809) (assay: primary screen, population patch clamp on CHO cells stably expressing hERG; higher = less effect of the substance).
human ether-à-go-go-related gene (hERG) potassium channel, sequence (Q12809 whole entry, looked up): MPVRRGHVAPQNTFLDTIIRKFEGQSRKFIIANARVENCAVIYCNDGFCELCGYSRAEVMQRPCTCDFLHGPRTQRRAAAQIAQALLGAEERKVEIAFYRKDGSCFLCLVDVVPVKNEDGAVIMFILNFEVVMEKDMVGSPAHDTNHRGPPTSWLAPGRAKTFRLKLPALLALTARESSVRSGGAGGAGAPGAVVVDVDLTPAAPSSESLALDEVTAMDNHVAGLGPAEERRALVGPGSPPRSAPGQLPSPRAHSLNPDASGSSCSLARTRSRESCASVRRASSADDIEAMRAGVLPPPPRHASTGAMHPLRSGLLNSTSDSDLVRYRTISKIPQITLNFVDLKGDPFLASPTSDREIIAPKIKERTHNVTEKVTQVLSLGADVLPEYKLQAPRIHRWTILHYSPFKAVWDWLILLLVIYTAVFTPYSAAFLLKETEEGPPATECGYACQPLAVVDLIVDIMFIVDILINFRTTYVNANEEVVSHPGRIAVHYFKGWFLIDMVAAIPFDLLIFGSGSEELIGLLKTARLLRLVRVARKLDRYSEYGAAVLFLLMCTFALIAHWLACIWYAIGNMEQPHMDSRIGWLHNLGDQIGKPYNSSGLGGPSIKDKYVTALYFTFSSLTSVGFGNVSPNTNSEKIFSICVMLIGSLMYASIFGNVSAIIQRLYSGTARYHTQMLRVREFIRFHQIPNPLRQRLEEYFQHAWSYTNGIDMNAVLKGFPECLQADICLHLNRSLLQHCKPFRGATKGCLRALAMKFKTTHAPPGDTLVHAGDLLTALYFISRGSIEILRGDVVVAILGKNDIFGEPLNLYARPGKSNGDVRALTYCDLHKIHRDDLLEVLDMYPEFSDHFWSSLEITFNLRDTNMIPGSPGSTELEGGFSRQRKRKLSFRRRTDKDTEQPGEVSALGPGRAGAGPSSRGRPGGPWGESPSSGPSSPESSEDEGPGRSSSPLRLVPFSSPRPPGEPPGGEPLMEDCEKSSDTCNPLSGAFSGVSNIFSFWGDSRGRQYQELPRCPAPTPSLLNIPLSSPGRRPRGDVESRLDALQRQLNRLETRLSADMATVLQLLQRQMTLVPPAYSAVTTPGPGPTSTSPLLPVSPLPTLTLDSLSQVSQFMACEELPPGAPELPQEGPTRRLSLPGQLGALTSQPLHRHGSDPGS
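Also: peak tail current of the secondary pulse compared with the same well before compound.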

Row | SMILES | hERG current change (%, negative = inhibition) at 10uM [%]
1 | CC1(C)OC(=O)C(=CNc2ccccc2)C(=O)O1 | -4.48
2 | COc1ccc(CNS(=O)(=O)c2ccc(-c3ccc(=O)[nH]n3)s2)cc1OC | -29.5
3 | CC(=O)Nc1cccc(C(=O)OC(C)C(=O)N2CCc3ccccc32)c1 (stereo not shown) | -33.2
4 | CCn1c(SCC(=O)N/N=C/c2ccccc2OCC(=O)O)nnc1-c1ccc(C)cc1 | 3.57
5 | CCCn1c(CN2CCCCC2CC)nc2c1c(=O)n(C)c(=O)n2C (stereo not shown) | -5.14
6 | O=C(NCCCN1CCOCC1)c1ccc(Sc2ccc(F)cc2)c([N+](=O)[O-])c1 | -33.3
7 | CN1CCN(C(=S)c2ccc(Cl)cc2)CC1 | 3.39
8 | CC(=C1C(=O)c2ccccc2C1=O)N1CCN(c2ccc(F)cc2)CC1 | -69.8
9 | N=c1c2c3c(sc2ncn1CCN1CCOCC1)CCCCC3 | -42.9
10 | CN(c1ccc(Cl)cc1)c1cc(=O)n(C)c2ccccc12 | -51.8
11 | Cn1ccnc1C1CCCCN1Cc1nc(-c2ccc3c(c2)OCO3)no1 (stereo not shown) | -7.65
12 | COc1ccccc1C(=O)O/N=C(\c1ccccc1)c1ccncc1 | -14.4
13 | Cc1nn(C(C)c2n[nH]c(=S)n2-c2ccc(F)cc2)c(C)c1[N+](=O)[O-] (stereo not shown) | 13.3
14 | CN(C)S(=O)(=O)c1ccc(NC(=O)CSc2nc3ccccc3n2-c2ccccc2)cc1 | 24.2
15 | COc1ccc(CCNC(=O)CCCN2C(=O)c3ccccc3C2=O)cc1 | 2.74
16 | CC(CC(=O)N(C)c1c(N)n(Cc2ccccc2)c(=O)[nH]c1=O)c1ccccc1 (stereo not shown) | -23.3
17 | COc1cccc(-c2nc(CS(=O)(=O)CC(=O)NCCCN3CCc4ccccc4C3)c(C)o2)c1 | -71.6
18 | CN(C)c1ccc(CN2CC=C(c3ccc(F)cc3)CC2)cc1 | -69.9
19 | CSc1ncc(CN2CCN(C(C)C)C(CCO)C2)cn1 (stereo not shown) | -2.82
20 | O=S(=O)(NCC(c1cccnc1)N1CCN(Cc2ccccc2)CC1)c1ccc(F)cc1 (stereo not shown) | -65
21 | Cc1ccc(S(=O)(=O)N(Cc2cccc(F)c2)C(=O)N2CCN(C)CC2)cc1 | 33.1
22 | Cc1ccsc1CN(C(=O)c1ccc([N+](=O)[O-])cc1)C1CCS(=O)(=O)C1 (stereo not shown) | -60.8

Row | SMILES | hERG current change (%, negative = inhibition) at 10uM [%]
23 | CCOc1ccc(OCC)c(NC(=O)CN2CCN(CC(=O)NC(C)C)CC2)c1.Cl | 9.43
24 | O=C(NCCOc1ccc(Cl)cc1)c1cccc(S(=O)(=O)N2CCCC2)c1 | -51.8
25 | CCOc1ccc(NC(=O)c2sc3nc(C)nc(N4CCOCC4)c3c2C)cc1 | -50.7
26 | COc1ccccc1NC(=O)CSc1nnc(-c2ccco2)n1N | -3.82
27 | Nc1nc(CN2CCN(Cc3ccc4c(c3)OCO4)CC2)nc(Nc2ccccc2)n1 | -75.6
28 | CN(C)CCCNc1nc(-c2ccc(Cl)cc2)nc2ccccc12 | -35.5
29 | Cn1c(COc2ccc(F)cc2)nc2ccccc21 | -0.759
30 | CCN1CCN(c2nc(-c3ccccc3)c3ccccc3n2)CC1 | -71.2
31 | CCCn1c(SCC(=O)/C(C#N)=C(\C)N)n[nH]c1=O | 7.25
32 | S=C(Nc1ccc(Cl)cc1)NC1CCN(Cc2ccccc2)CC1 | -39.9
33 | COc1ccc2nc(NC(=O)CSc3nnc4n3C(C)(C)Cc3ccccc3-4)sc2c1 | 0.248
34 | CC(C)(C)NC(=S)N/N=C/c1cc(Br)c(O)c(Br)c1 | 29.8
35 | Cc1cccc(CS(=O)(=O)Cc2ccc(C(=O)O)o2)c1 | 16.5
36 | O=C(CCCN1C(=O)CSc2ncccc21)N1CCN(c2cccc(C(F)(F)F)c2)CC1 | -56.5
37 | Cc1ccc(C(=O)Cn2c(=N)n(CCN3CCOCC3)c3ccccc32)cc1.[Br-] | -59.9
38 | O=C(C1CCCC1)N1CCC(CO)(Cc2ccccc2Cl)CC1 | -44.3
39 | O=C(NC1CCN(C(=O)Nc2ccccc2)CC1)C1CCCCC1 | -7.88
40 | Cc1ccc(C(=O)N/C(=C\c2cn(S(=O)(=O)N(C)C)c3ccccc23)C(=O)NCCCn2ccnc2)cc1 | -28.6
41 | O=C(O)CNC(=O)/C(=C/c1cccc([N+](=O)[O-])c1)NC(=O)c1ccco1 | -1.47
42 | CN(Cc1ccccc1)C(=O)COC(=O)c1ccccc1Nc1ccccc1 | 13
43 | O=C(NC1CC1)c1cccc(Br)c1 | 0.381
44 | COc1ccc(-c2c(S(=O)(=O)c3ccccc3)cnn2-c2ccccc2)cc1 | -2.43

Row | SMILES | hERG current change (%, negative = inhibition) at 10uM [%]
45 | COC(=O)c1cc(C#N)c(=O)[nH]c1C | 20.3
46 | CC(=O)NC(Cc1cc(C)ccc1C)C(=O)N1CCN(C(=O)c2ccc([N+](=O)[O-])cc2)CC1 (stereo not shown) | -30.2
47 | COc1ccc(OC)c(NC(=O)C2CCN(c3cc(-c4ccccc4)nc4ncnn34)CC2)c1 | -10.8
48 | Cc1ccc(CC(=O)NCCC(=O)O)cc1 | 16.9
49 | COc1ccc(N2CCN(CCNC(=O)Nc3ccc([N+](=O)[O-])cc3OC)CC2)cc1 | -17.1
50 | COc1ccc(/C=N/Nc2nnc(Cc3ccccc3)c(=O)[nH]2)cc1 | -15.1
51 | CCN(CC)C(=O)CSC1=Nc2ccccc2C2=NC(c3ccccc3)C(=O)N12 (stereo not shown) | -46.4
52 | CCOC(=O)C1CCN(CCC(=O)Nc2cccc(C)c2)CC1.Cl | -66.8
53 | CCN(CC)CCNC(=O)NC(=O)c1ccc(Cl)cc1 | -63
54 | O=[N+]([O-])c1ccc(-n2ccnc2)cc1 | 7.95
55 | CNC(=O)c1cc2c(=O)n3cccc(C)c3nc2n(C(C)C)c1=N | -77.3
56 | CCN(CC)S(=O)(=O)c1ccc(OC(C)C)nc1 | -1.16
57 | CC(C)n1cc(CN2CCC(Oc3ccc(C(=O)N4CCCCC4)cc3)CC2)cn1 | -31.6
58 | COc1ccc(CN2C(=O)NC3(CCCc4ccccc43)C2=O)cc1F (stereo not shown) | -14.4
59 | Cc1ccc2[nH]c(=O)c(CN(Cc3ccc4c(c3)OCO4)Cc3nnnn3C3CCCC3)cc2c1 | 4.66
60 | COc1ccc(CN2C=C3C(=O)C(C)(OC(=O)CCc4ccccc4)C(=O)C=C3C=C2c2ccc(C#N)cc2)cc1 (stereo not shown) | -31.7
61 | CN(C)S(=O)(=O)c1ccc2c(c1)c(=O)c(C(=O)NCCCN1CCCCCC1)cn2C | -4.72
62 | COc1ccc(-n2c(CN3CCC(C(N)=O)CC3)nc3ccc([N+](=O)[O-])cc3c2=O)c(OC)c1 | -3.9
63 | O=C(CCCc1nc(-c2ccc(Cl)cc2)no1)NC1CCCC1 | -1.19
64 | COc1ccc(C(=O)NCc2ccccc2OC)c(OC)c1 | -11.6
65 | COCCN(C(=O)CC1C(=O)NCCN1Cc1ccc(-c2ccccc2)cc1)C(C)C (stereo not shown) | 1
66 | O=C(O)C1Sc2[nH]c(=O)sc2C2c3cc(Cl)ccc3OC(=O)C12 (stereo not shown) | 14.5

Row | SMILES | hERG current change (%, negative = inhibition) at 10uM [%]
67 | C/C(=N\NC(N)=O)c1ccc(-n2ccnc2)cc1 | 10.9
68 | O=[N+]([O-])c1ccc(N2CCN(c3ccccc3)CC2)cc1 | 4.77
69 | Cc1c([C@H]2[C@@H](CC#N)C2(C)C)c2ccccc2n1C | -10.4
70 | Cc1cccc(NC(=O)CCN2CCN(C/C=C/c3ccccc3)CC2)c1.Cl | -74
71 | COCCN1Cc2cccc(C(=O)NCc3cccnc3)c2C1=O | 3.96
72 | COc1ccc(C2C3=C(CCCC3=O)Nc3nc(SCc4ccc(C(=O)O)cc4)nn32)cc1OC (stereo not shown) | -3.79
73 | COc1ccc(C)cc1Nc1nc(N)c2ccccc2n1.Cl | -12.8
74 | CS(=O)(=O)N(CC(=O)Nc1ccccc1C(=O)N1CCCC1)c1cccc([N+](=O)[O-])c1 | -13.2
75 | Cc1cc(C(F)(F)F)nn1Cc1n[nH]c(=S)n1-c1ccc(Cl)cc1 | 20.3
76 | CCc1cccc(OC2OC(CO)C(O)C(O)C2NC(C)=O)c1 (stereo not shown) | 0.684
77 | COC(=O)CCCC(=O)N1CCCC(C(=O)c2ccccc2SC)C1 (stereo not shown) | -8.08
78 | CCOC(=O)N1CCN(C(=O)c2ccc(NS(C)(=O)=O)cc2)CC1 | -5.65
79 | Cc1cc(N2CCN(C)CC2)nc2ccc(NC(=O)CCC3CCCC3)cc12 | -74.6
80 | COc1cc(OC)c(OC)cc1CN1CCCC(C(=O)c2ccc3c(c2)OCO3)C1 (stereo not shown) | -67.1
81 | COc1ccc(CNC(=O)[C@]2(C)CCC[C@@]3(C)C4CC[C@@]5(C)C[C@]4(CCC32)CC5=O)cc1 (stereo partly shown) | 10.2
82 | COc1ccc(NC(=S)N2CCC(NC(=O)c3ccco3)CC2)cc1 | -6.59
83 | Cc1ccc2c(C)c(C(=O)N(Cc3cccs3)C3CCS(=O)(=O)C3)oc2c1 (stereo not shown) | -20.8
84 | CS(=O)(=O)Nc1cccc(C2=NN(C(=O)c3ccccc3)C(c3cccs3)C2)c1 (stereo not shown) | -14
85 | COc1ccc(C(=O)Oc2c(C)occc2=O)cc1OC | 9.93
